Among the data in ChEMBL document CHEMBL1961873, “Compounds: GSK PKIS; Assays: Nanosyn kinase panel” (2012) are inhibition values, retold here.

One may read the inhibition as the relative decrease from the control value, in per cent.

Experiment [1] addresses 5'-AMP-activated protein kinase catalytic subunit alpha-2 (Homo sapiens) (UniProt P54646). The note with it: at 1 µM.
The target in experiment [2] is T1, NUAK family SNF1-like kinase 1 (Homo sapiens) (UniProt O60285).
T1 sequence (whole entry): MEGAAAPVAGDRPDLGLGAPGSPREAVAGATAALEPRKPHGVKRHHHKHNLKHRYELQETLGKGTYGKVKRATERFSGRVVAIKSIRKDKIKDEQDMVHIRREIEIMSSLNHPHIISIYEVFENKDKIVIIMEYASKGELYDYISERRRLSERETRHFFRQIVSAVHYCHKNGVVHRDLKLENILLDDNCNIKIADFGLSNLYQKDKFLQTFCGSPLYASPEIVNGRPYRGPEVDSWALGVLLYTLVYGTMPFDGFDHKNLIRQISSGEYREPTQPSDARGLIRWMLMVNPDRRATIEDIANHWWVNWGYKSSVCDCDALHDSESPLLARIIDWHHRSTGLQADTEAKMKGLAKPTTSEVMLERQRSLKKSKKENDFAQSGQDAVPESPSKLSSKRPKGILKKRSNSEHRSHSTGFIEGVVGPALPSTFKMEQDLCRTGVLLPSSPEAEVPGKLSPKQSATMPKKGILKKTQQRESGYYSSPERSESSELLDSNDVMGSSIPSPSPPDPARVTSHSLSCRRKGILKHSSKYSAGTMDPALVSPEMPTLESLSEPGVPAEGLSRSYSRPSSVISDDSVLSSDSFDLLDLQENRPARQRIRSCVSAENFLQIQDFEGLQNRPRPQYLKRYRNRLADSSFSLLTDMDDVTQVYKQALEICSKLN
To be noted: at 0.1 µM.

Experiment [3] has as its target T1, NUAK family SNF1-like kinase 1 (Homo sapiens). To be noted: at 1 µM.
The target of experiment [4] is T2, Serine/threonine-protein kinase BRSK1 (Homo sapiens) (UniProt Q8TDC3).
T2 sequence (whole entry): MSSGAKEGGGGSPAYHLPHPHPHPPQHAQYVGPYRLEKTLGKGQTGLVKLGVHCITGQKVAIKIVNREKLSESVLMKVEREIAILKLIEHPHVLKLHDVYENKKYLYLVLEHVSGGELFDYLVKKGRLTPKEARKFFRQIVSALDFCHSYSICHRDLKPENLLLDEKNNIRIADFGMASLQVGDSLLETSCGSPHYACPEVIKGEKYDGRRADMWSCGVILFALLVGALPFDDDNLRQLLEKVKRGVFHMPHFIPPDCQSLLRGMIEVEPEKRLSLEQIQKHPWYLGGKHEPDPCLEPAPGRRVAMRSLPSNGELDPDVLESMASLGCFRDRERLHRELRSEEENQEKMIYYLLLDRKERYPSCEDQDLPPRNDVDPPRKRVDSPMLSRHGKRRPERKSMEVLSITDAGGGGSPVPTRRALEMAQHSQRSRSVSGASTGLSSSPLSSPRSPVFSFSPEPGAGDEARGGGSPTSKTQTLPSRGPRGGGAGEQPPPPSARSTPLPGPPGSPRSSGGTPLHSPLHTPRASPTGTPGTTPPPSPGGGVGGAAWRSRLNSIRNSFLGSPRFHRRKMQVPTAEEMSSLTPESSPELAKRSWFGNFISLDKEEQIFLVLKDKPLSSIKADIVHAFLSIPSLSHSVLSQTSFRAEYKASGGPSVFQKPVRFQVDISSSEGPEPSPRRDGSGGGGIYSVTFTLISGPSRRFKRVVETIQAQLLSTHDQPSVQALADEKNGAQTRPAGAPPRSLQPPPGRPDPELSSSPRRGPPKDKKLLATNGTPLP
The note with it: at 0.1 µM.

Experiment [5] concerns the target T2, Serine/threonine-protein kinase BRSK1 (Homo sapiens). The note with it: at 1 µM.
Experiment [6] deals with T3, Serine/threonine-protein kinase BRSK2 (Homo sapiens) (UniProt Q8IWQ3).
T3 sequence (whole entry): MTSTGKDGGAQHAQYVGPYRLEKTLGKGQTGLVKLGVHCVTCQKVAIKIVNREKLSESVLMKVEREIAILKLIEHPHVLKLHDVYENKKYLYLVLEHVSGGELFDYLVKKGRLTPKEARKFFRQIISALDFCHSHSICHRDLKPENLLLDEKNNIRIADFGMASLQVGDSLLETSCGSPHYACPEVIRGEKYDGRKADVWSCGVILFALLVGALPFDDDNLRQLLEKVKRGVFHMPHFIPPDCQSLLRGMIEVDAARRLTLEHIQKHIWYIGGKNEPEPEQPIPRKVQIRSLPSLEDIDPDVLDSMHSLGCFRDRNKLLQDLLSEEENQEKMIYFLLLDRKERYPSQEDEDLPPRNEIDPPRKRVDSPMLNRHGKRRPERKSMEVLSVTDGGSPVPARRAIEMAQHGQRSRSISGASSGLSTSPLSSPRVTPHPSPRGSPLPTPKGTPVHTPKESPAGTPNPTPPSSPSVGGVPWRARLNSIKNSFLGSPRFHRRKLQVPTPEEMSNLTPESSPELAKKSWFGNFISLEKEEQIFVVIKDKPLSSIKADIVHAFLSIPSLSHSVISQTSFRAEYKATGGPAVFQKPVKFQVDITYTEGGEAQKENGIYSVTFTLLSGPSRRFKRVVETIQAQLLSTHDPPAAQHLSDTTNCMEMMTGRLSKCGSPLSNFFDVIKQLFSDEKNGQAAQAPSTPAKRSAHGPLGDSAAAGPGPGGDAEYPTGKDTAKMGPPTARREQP
The note with it: at 0.1 µM.

Experiment [7] deals with T3, Serine/threonine-protein kinase BRSK2 (Homo sapiens). The note with it: at 1 µM.
Experiment [8] addresses Calcium/calmodulin-dependent protein kinase type 1D (Homo sapiens) (UniProt Q8IU85). To be noted: at 0.1 µM.
The target is the same in experiment [9]. To be noted: at 1 µM.
For experiment [10], the target named is Calcium/calmodulin-dependent protein kinase type II subunit alpha (Homo sapiens) (UniProt Q9UQM7). To be noted: at 0.1 µM.
Experiment [11] has the same target. The note with it: at 1 µM.
In experiment [12] the target is Calcium/calmodulin-dependent protein kinase type II subunit delta (Homo sapiens) (UniProt Q13557). To be noted: at 0.1 µM.
The target is the same in experiment [13]. To be noted: at 1 µM.
The target in experiment [14] is T4, Calcium/calmodulin-dependent protein kinase type IV (Homo sapiens) (UniProt Q16566).
T4 sequence (whole entry): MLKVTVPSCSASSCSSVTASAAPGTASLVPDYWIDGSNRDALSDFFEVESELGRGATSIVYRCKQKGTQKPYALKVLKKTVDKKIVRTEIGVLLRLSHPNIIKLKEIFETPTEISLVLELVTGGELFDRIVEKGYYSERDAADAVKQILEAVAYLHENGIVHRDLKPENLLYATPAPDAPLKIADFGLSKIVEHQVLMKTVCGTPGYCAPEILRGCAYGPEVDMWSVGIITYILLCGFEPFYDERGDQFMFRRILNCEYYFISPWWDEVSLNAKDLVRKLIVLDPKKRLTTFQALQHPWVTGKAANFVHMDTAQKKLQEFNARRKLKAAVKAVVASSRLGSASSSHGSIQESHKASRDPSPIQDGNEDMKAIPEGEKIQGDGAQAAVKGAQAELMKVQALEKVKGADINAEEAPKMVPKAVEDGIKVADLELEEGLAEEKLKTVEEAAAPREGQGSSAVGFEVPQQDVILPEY
To be noted: at 0.1 µM.

Experiment [15] addresses T4, Calcium/calmodulin-dependent protein kinase type IV (Homo sapiens). The note with it: at 1 µM.
Experiment [16] has as its target T5, Serine/threonine-protein kinase Chk1 (Homo sapiens) (UniProt O14757).
T5 sequence (whole entry): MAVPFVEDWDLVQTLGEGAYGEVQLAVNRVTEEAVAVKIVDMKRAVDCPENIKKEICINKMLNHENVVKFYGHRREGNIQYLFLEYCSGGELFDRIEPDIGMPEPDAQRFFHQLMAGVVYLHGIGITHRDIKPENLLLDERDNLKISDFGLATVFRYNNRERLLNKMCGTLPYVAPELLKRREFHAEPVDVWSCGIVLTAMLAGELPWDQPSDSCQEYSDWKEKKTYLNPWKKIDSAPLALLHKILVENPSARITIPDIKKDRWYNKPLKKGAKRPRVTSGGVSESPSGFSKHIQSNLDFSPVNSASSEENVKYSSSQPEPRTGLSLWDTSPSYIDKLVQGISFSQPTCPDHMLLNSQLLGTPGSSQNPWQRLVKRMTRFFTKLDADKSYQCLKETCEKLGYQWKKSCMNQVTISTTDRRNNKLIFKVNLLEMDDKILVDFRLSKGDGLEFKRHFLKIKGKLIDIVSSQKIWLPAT
The note with it: at 0.1 µM.

For experiment [17], the target named is T5, Serine/threonine-protein kinase Chk1 (Homo sapiens). To be noted: at 1 µM.
The target in experiment [18] is Serine/threonine-protein kinase Chk2 (Homo sapiens) (UniProt O96017). To be noted: at 0.1 µM.
Experiment [19] shares this target. To be noted: at 1 µM.
Experiment [20] has as its target Death-associated protein kinase 1 (Homo sapiens) (UniProt P53355). The note with it: at 0.1 µM.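 Note: reported figure is the mean inhibition of DAPK1.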

Each structure is given as a SMILES string.

Sequence of Death-associated protein kinase 1 (Homo sapiens) (P53355 whole entry, looked up): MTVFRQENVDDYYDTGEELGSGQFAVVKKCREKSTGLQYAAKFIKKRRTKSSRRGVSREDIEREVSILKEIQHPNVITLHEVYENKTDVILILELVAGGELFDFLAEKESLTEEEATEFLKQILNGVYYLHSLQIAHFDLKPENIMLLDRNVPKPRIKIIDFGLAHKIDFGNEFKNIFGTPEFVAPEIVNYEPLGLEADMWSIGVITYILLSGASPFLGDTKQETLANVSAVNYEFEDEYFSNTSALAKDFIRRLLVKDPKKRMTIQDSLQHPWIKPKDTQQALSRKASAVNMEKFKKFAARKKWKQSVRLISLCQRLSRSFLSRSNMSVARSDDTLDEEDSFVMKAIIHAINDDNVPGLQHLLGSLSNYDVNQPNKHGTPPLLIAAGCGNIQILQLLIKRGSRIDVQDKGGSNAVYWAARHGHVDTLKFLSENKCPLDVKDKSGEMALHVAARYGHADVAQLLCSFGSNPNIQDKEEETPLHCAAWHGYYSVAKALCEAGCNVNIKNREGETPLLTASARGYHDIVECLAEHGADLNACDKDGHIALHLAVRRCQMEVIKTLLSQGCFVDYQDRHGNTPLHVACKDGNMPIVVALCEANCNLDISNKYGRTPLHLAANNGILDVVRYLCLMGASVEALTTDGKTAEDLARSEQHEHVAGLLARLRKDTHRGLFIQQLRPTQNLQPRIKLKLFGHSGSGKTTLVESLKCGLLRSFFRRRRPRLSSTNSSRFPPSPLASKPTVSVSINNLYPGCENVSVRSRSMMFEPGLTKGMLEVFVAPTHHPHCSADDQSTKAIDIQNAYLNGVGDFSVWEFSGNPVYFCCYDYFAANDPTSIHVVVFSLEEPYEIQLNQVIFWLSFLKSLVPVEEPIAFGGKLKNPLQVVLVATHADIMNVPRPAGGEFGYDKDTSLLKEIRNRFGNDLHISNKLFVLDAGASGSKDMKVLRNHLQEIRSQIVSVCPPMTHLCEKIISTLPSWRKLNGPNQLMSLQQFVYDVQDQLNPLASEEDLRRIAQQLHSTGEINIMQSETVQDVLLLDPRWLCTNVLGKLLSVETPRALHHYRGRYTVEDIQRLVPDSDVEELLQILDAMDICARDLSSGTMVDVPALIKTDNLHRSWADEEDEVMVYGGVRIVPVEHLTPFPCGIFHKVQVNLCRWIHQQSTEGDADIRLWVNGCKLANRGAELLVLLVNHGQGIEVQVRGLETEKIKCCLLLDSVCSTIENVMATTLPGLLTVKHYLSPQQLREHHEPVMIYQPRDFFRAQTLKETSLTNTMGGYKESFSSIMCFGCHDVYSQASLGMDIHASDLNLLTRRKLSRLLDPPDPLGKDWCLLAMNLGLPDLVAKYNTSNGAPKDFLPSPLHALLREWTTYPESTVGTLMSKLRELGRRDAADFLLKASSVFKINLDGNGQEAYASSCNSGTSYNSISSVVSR
Sequence of Serine/threonine-protein kinase Chk2 (Homo sapiens) (O96017 whole entry): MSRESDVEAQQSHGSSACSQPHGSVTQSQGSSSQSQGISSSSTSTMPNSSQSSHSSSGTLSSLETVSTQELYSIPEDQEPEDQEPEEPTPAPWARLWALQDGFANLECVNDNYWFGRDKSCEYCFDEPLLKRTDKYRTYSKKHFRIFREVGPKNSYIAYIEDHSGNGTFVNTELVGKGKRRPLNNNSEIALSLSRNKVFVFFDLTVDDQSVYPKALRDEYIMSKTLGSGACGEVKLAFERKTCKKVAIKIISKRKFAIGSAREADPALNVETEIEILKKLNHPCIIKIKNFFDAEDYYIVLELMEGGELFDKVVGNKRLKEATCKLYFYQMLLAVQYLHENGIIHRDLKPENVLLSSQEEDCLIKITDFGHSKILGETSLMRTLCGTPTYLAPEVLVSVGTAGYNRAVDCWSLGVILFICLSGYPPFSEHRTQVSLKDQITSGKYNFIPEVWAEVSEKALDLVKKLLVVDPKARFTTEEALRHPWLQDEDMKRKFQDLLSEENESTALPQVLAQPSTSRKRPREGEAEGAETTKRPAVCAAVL
Sequence of Calcium/calmodulin-dependent protein kinase type II subunit alpha (Homo sapiens) (Q9UQM7 whole entry): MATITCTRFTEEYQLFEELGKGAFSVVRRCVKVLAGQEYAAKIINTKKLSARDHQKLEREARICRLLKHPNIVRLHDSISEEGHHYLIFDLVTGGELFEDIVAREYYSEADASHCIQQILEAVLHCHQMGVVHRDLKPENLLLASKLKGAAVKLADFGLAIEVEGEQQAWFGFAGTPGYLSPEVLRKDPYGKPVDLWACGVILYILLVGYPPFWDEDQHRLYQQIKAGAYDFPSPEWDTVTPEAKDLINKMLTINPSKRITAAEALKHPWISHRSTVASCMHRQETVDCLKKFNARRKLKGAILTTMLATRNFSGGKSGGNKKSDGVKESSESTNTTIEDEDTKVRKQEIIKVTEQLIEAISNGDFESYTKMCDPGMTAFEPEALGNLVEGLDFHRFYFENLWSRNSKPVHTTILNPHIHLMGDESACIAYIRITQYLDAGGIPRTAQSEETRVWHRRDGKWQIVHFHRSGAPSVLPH
Sequence of 5'-AMP-activated protein kinase catalytic subunit alpha-2 (Homo sapiens) (P54646 whole entry, looked up): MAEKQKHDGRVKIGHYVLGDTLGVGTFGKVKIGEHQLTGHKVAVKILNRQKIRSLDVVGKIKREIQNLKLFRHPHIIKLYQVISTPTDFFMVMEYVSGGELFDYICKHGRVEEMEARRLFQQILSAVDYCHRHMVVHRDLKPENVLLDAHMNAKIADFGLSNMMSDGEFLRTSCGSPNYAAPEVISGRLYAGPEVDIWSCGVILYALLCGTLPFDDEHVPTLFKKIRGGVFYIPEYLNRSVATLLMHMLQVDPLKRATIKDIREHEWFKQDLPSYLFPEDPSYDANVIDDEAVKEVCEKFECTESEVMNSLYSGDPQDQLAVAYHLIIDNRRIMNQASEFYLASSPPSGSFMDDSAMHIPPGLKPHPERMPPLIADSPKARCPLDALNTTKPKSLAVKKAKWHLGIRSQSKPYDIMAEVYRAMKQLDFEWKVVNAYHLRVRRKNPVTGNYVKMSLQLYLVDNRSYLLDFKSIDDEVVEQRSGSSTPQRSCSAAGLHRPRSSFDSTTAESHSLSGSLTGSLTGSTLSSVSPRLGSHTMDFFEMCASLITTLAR
Sequence of Calcium/calmodulin-dependent protein kinase type 1D (Homo sapiens) (Q8IU85 whole entry, looked up): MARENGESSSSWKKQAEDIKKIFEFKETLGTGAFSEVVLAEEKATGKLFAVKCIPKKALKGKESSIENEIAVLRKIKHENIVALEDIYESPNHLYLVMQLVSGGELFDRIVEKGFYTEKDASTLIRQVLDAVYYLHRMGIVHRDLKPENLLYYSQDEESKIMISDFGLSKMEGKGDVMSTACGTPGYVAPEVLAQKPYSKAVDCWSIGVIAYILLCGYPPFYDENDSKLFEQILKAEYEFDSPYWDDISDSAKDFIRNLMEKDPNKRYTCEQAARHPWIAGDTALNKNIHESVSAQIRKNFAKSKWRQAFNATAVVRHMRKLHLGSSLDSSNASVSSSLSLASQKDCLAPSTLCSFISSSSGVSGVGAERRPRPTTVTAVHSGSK
Sequence of Calcium/calmodulin-dependent protein kinase type II subunit delta (Homo sapiens) (Q13557 whole entry): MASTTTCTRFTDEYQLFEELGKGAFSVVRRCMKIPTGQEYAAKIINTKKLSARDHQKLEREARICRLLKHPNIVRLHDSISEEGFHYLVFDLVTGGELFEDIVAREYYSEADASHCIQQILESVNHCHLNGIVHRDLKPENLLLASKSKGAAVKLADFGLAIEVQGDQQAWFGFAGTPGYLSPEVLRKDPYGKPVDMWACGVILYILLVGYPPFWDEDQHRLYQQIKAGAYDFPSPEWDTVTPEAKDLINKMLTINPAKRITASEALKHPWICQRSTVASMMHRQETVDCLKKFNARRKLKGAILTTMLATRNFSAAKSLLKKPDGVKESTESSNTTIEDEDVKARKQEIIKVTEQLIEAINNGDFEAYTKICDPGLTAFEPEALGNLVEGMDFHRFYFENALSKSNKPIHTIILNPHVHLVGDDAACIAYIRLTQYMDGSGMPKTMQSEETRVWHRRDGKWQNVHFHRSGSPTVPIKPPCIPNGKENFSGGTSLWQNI

Turning to `COC(=O)Nc1nc2cc(Oc3cccc(NC(=O)Nc4cc(C(F)(F)F)ccc4F)c3)ccc2[nH]1`, the inhibition in experiment [1] is 3.68%; in experiment [2], 0.14%; in [3], -3.14%; in experiment [4], 1.74%; in experiment [5], 1.87%; in [6] it was 1.38%. Also, the inhibition in experiment [7] was 2.1%; in [8], 0.54%; in experiment [9], 4.96%; in experiment [10], 0.56%; in [11], 0.78%; in experiment [12], 0.53%. Moreover, the inhibition was 0.94% in experiment [13]; 1.37% in [14]; 0.22% in experiment [15]; -2.61% in [16]; -1.51% in experiment [17]; -0.85% in experiment [18]. Also, the inhibition in [19] amounted to 0.45%; in experiment [20] it was 0.43%.

For the molecule `Cc1nn(C)c2cc(N(C)c3ccnc(Nc4cccc(S(N)(=O)=O)c4)n3)ccc12`, the inhibition in [1] is 3.54%; in [2], 20.6%; in experiment [3], 64.2%; in experiment [4] it was 1.45%; in [5] it was 0.63%; in [6], 0.72%. The inhibition in experiment [7] was 4.4%; in [8], 0.85%; in experiment [9], 3.14%; in [10], 1.6%; in [11], 1.72%; in [12], 2.35%. Besides, the inhibition in experiment [13] amounted to 3.73%; in experiment [14] it was 1.4%; in experiment [15], 1.88%; in experiment [16], 4.46%; in [17], 56%; in [18], 6.25%. Further, the inhibition in [19] was 9.6%; in experiment [20], 8.62%.

`CN1CCC(C(=O)Nc2n[nH]c3nnc(-c4ccccc4)cc23)CC1`: the inhibition worked out at 5.01% in [1]; 1.18% in [2]; 3.89% in [3]; 1.14% in experiment [4]; 4.22% in experiment [5]; 2.62% in experiment [6]. In addition, the inhibition was found to be 6.52% in experiment [7]; 0.42% in experiment [8]; 1.89% in [9]; 3.75% in [10]; 3.81% in experiment [11]; 3.23% in experiment [12]. The inhibition is 3.34% in [13]; -0.65% in experiment [14]; -2.3% in experiment [15]; -2.79% in experiment [16]; -0.12% in experiment [17]; -1.11% in [18]. In addition, the values for the inhibition in experiment [19] and in experiment [20] were 3.84% and -2.19%, respectively.

Turning to `CCn1c(-c2nonc2N)nc2cncc(C(=O)N3CC[C@H](N)C3)c21`, the inhibition in [1] was determined as 6.01%; in [2] it was 0.02%; in experiment [3], 0.59%; in [4], 1.37%; in experiment [5], 2.48%; in experiment [6], 0.94%. Besides, the inhibition in experiment [7] was determined as 6.07%; in experiment [8], 1.79%; in [9], 0.54%; in experiment [10], 3.71%; in experiment [11], 3.64%; in experiment [12], 4.1%. The inhibition in [13] is 4.33%; in [14] it was 1.7%; in experiment [15] it was -0.55%; in [16], 4.56%; in experiment [17] it was 6.37%; in experiment [18] it was 1.1%. The inhibition in experiment [19] is 1.86%; in [20], 5.74%.

In the case of `COc1cc2ncn(-c3cc(O[C@H](C)c4ccccc4Cl)c(C(N)=O)s3)c2cc1OC`, the inhibition was 8.68% in [1]; 24% in experiment [2]; 71.8% in experiment [3]; 30.1% in experiment [4]; 64.9% in experiment [5]; 42% in [6]. Further, the inhibition was determined as 69.2% in [7]; 1.01% in [8]; 2.31% in experiment [9]; 3.24% in experiment [10]; 7.42% in [11]; 5.14% in experiment [12]. Further, the inhibition in experiment [13] is 19.1%; in experiment [14] it was -2.07%; in experiment [15] it was -0.73%; in experiment [16] it was 3.51%; in [17], -0.5%; in experiment [18], -2.58%. For the same molecule, the figures for the inhibition in [19] and in experiment [20] were -0.51% and -5.15%, respectively.

For `COc1cc2ncn(-c3cc(O[C@@H](C)c4ccccc4Cl)c(C(N)=O)s3)c2cc1OC`, the inhibition in [1] turned out to be 5.06%; in experiment [2] it was 3.52%; in experiment [3], 22.4%; in [4], 8.66%; in [5], 44%; in experiment [6], 19.4%. The inhibition is 58.9% in experiment [7]; 1.43% in [8]; 1.53% in experiment [9]; 1.15% in experiment [10]; -1% in experiment [11]; 2.63% in experiment [12]. The inhibition was 5.01% in experiment [13]; -1.47% in experiment [14]; -3.56% in experiment [15]; 9.31% in experiment [16]; 11.3% in experiment [17]; 8.19% in experiment [18]. Further, the values for the inhibition in experiment [19] and in experiment [20] were 11.6% and 13.5%, respectively.
